According to PubChem BioAssay AID1159580 (chemical genetic matrix, 2015):
Values joined by “and” are separate entries in the source; they are usually repeats but may differ in a detail not shown here. Equal values may be shown once. Hit rate of the full screen: of about 5,500 compounds, about 2,000 (36%) were called active. Roughly 18% stayed inconclusive and do not appear here. The list shows a part of the results. Unmarked numbers belong to inactive results. Rule as the data show it: active = normalized growth mostly below about 0.91 (no sharp cut-off); inconclusive = no clear call, values can overlap the other calls; inactive = mostly above about 0.92.

Assay: chemical genetic growth profiling, strain panel (AID 1159580);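 also: tested at 20 µM; growth read once vehicle control cultures reached saturation at 30 °C; 1 = growth at the plate median or of vehicle wells; lower values mean less growth of the strain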
Details: S. cerevisiae deletion strains, growth OD

## COC(=O)c1c(C)cc(OC)cc1O
Locus YAL013W, strain DEP1, active compounds read low
  normalized growth: 1.02
Locus YAL021C, strain ccr4, active compounds read low
  normalized growth: 1.02
Locus YAL026C, strain drs2, active compounds read low
  normalized growth: 0.984
Locus YAL030W, strain snc1, active compounds read low
  normalized growth: 0.971
Locus YBL061C, strain skt5, active compounds read low
  normalized growth: 0.988
Locus YBR009C, strain hhf1, active compounds read low
  normalized growth: 0.978
Locus YBR021W, strain FUR4, active compounds read low
  normalized growth: 1.02
Locus YBR023C, strain chs3, active compounds read low
  normalized growth: 0.973
Locus YBR171W, strain sec66, active compounds read low
  normalized growth: 0.961
Locus YBR229C, strain ROT2, active compounds read low
  normalized growth: 0.996
Locus YBR231C, strain swc5, active compounds read low
  normalized growth: 0.978
Locus YBR279W, strain paf1, active compounds read low
  normalized growth: 0.988
Locus YCL011C, strain gbp2, active compounds read low
  normalized growth: 0.969
Locus YCL016C, strain dcc1, active compounds read low
  normalized growth: 0.966
Locus YCL029C, strain bik1, active compounds read low
  normalized growth: 0.976
Locus YCL069W, strain vba3, active compounds read low
  normalized growth: 0.989
Locus YCR088W, strain abp1, active compounds read low
  normalized growth: 0.971
Locus YDL005C, strain med2, active compounds read low
  normalized growth: 0.985
Locus YDL035C, strain GPR1, active compounds read low
  normalized growth: 1
Locus YDL040C, strain nat1, active compounds read low
  normalized growth: 0.98
Locus YDL074C, strain BRE1, active compounds read low
  normalized growth: 1.02
Locus YDL101C, strain DUN1, active compounds read low
  normalized growth: 1
Locus YDL134C, strain PPH21, active compounds read low
  normalized growth: 1
Locus YDL185W, strain tfp1, active compounds read low
  normalized growth: 0.987
Locus YDL192W, strain arf1, active compounds read low
  normalized growth: 0.985
Locus YDR001C, strain nth1, active compounds read low
  normalized growth: 0.983
Locus YDR069C, strain doa4, active compounds read low
  normalized growth: 0.98
Locus YDR101C, strain arx1, active compounds read low
  normalized growth: 0.954
Locus YDR137W, strain rgp1, active compounds read low
  normalized growth: 1.01
Locus YDR150W, strain NUM1, active compounds read low
  normalized growth: 0.989
Locus YDR159W, strain sac3, active compounds read low
  normalized growth: 0.953
Locus YDR162C, strain NBP2, active compounds read low
  normalized growth: 0.997
Locus YDR195W, strain ref2
  normalized growth: 1.03
Locus YDR297W, strain sur2, active compounds read low
  normalized growth: 0.984
Locus YDR318W, strain mcm21, active compounds read low
  normalized growth: 0.962
Locus YDR334W, strain swr1, active compounds read low
  normalized growth: 0.984
Locus YDR335W, strain msn5, active compounds read low
  normalized growth: 0.994
Locus YDR388W, active compounds read low
  normalized growth: 0.986
Locus YDR392W, strain spt3, active compounds read low
  normalized growth: 0.913
Locus YDR502C, strain sam2, active compounds read low
  normalized growth: 0.962
Locus YEL003W, strain gim4, active compounds read low
  normalized growth: 0.975
Locus YEL037C, strain rad23, active compounds read low
  normalized growth: 0.991
Locus YEL061C, strain CIN8 (second series), active compounds read low
  normalized growth: 0.98
Locus YEL061C, strain CIN8, active compounds read low
  normalized growth: 0.989
Locus YER015W, strain faa2, active compounds read low
  normalized growth: 0.98
Locus YER016W, strain bim1, active compounds read low
  normalized growth: 0.984
Locus YER110C, active compounds read low
  normalized growth: 0.947
Locus YER111C, strain swi4, active compounds read low
  normalized growth: 0.966
Locus YER155C, strain BEM2 (second series), active compounds read low
  normalized growth: 0.858 (active)
Locus YER155C, strain BEM2, active compounds read low
  normalized growth: 0.994
Locus YER167W, strain BCK2, active compounds read low
  normalized growth: 0.993
Locus YFR010W, strain ubp6, active compounds read low
  normalized growth: 0.992
Locus YGL078C, strain dbp3, active compounds read low
  normalized growth: 0.993
Locus YGL086W, strain mad1, active compounds read low
  normalized growth: 0.988
Locus YGL167C, strain pmr1, active compounds read low
  normalized growth: 0.977
Locus YGL173C, strain kem1, active compounds read low
  normalized growth: 0.971
Locus YGL227W, strain vid30, active compounds read low
  normalized growth: 0.969
Locus YGL240W, strain doc1, active compounds read low
  normalized growth: 0.938
Locus YGL248W, strain PDE1, active compounds read low
  normalized growth: 0.997
Locus YGL253W, strain hxk2, active compounds read low
  normalized growth: 0.979
Locus YGR078C, strain PAC10, active compounds read low
  normalized growth: 0.984
Locus YGR135W, strain pre9, active compounds read low
  normalized growth: 0.962
Locus YGR229C, strain SMI1, active compounds read low
  normalized growth: 1.03
Locus YGR252W, strain gcn5, active compounds read low
  normalized growth: 1.02
Locus YHR013C, strain ard1, active compounds read low
  normalized growth: 1.02
Locus YHR027C, strain rpn1, active compounds read low
  normalized growth: 0.997
Locus YHR030C, strain SLT2, active compounds read low
  normalized growth: 0.993 and 1.04
Locus YHR079C, strain IRE1 (second series), active compounds read low
  normalized growth: 0.961
Locus YHR079C, strain IRE1, active compounds read low
  normalized growth: 1.02
Locus YHR094C, strain hxt1, active compounds read low
  normalized growth: 0.99
Locus YHR129C, strain ARP1, active compounds read low
  normalized growth: 0.999
Locus YHR142W, strain chs7, active compounds read low
  normalized growth: 0.954
Locus YHR200W, strain rpn10, active compounds read low
  normalized growth: 0.965
Locus YIL066C, strain RNR3, active compounds read low
  normalized growth: 1
Locus YIL073C, strain SPO22, active compounds read low
  normalized growth: 0.991
Locus YIL125W, strain kgd1, active compounds read low
  normalized growth: 0.984
Locus YIR030C, strain dcg1, active compounds read low
  normalized growth: 0.972
Locus YJL092W, strain hpr5, active compounds read low
  normalized growth: 0.978
Locus YJL095W, strain BCK1 (second series), active compounds read low
  normalized growth: 0.996
Locus YJL095W, strain BCK1, active compounds read low
  normalized growth: 0.971 and 1.02
Locus YJL115W, strain asf1, active compounds read low
  normalized growth: 0.987
Locus YJL129C, strain trk1, active compounds read low
  normalized growth: 0.965
Locus YJL134W, strain LCB3, active compounds read low
  normalized growth: 0.999
Locus YJL154C, strain vps35, active compounds read low
  normalized growth: 0.98
Locus YJL164C, strain tpk1, active compounds read low
  normalized growth: 0.969
Locus YJL166W, strain qcr8, active compounds read low
  normalized growth: 0.972
Locus YJL168C, strain set2, active compounds read low
  normalized growth: 0.986
Locus YJL187C, strain SWE1 (second series), active compounds read low
  normalized growth: 0.998
Locus YJL187C, strain SWE1, active compounds read low
  normalized growth: 0.982
Locus YJR043C, strain POL32, active compounds read low
  normalized growth: 0.966
Locus YJR066W, strain TOR1, active compounds read low
  normalized growth: 0.965
